Laboratory results from PubChem BioAssay (NCI).
Compounds without any hit were thinned out: in the full panel of roughly 79,000, 15% have a hit. Activity calls are given as the source filed them. No stated cut-off is given here; in the data, active means growth inhibition above about 70%; inactive means the rest.

Experiments:
[1] = NCI Yeast Anticancer Drug Screen. Data for the mlh1 rad18 strain (AID 175); conditions: S. cerevisiae mlh1 rad18 strain growth inhibition, stronger effect = higher value
Summary of the method: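 Growth inhibition of the yeast strain was measured after compound exposure and expressed relative to vehicle-treated controls. The strain carries defined defects in DNA damage repair.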

[2] = NCI Yeast Anticancer Drug Screen. Data for the rad18 strain (AID 177); conditions: S. cerevisiae rad18 mutant growth inhibition, stronger effect = higher value
Summary of the method: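 Yeast carrying a defined DNA damage repair alteration were exposed to compounds. Growth inhibition was expressed relative to vehicle-treated controls.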

[3] = NCI Yeast Anticancer Drug Screen. Data for the rad52 strain (AID 147);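 further: 0% = growth of vehicle-treated control cultures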; conditions: S. cerevisiae rad52 mutant growth inhibition, stronger effect = higher value
Summary of the method: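 Yeast strain carrying a DNA damage repair alteration was exposed to test compounds. Growth inhibition was measured relative to vehicle-treated controls.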

[4] = NCI Yeast Anticancer Drug Screen. Data for the wt1 strain (AID 149);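 further: 0% = growth of vehicle-treated wt1 cultures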; conditions: S. cerevisiae wt1 strain (SPY 50644) growth inhibition, stronger effect = higher value
Summary of the method: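 The wt1 strain was treated with compounds, and growth was compared with vehicle-treated cultures to give inhibition.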

[5] = NCI Yeast Anticancer Drug Screen. Data for the rad50EPP+ strain (AID 151);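 further: 0% = growth of vehicle-treated control cultures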; conditions: S. cerevisiae rad50 mutant strain, stronger effect = higher value
Summary of the method: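 Yeast strain carrying rad50 alteration (rad50EPP+) exposed to compounds; growth inhibition measured relative to vehicle-treated controls.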

[6] = NCI Yeast Anticancer Drug Screen. Data for the mgt1 strain (AID 153); conditions: S. cerevisiae mgt1 mutant growth inhibition, stronger effect = higher value
Summary of the method: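 Yeast mgt1 strain (DNA repair/cell-cycle alteration panel) exposed to compounds; growth inhibition measured relative to vehicle-treated controls.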

[7] = NCI Yeast Anticancer Drug Screen. Data for the rad50 strain (AID 155);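 further: 0% = growth of vehicle-only cultures of the same strain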; conditions: S. cerevisiae rad50 strain growth inhibition, stronger effect = higher value
Summary of the method: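 Cells are treated with compound, grown, and their growth is then scored against vehicle-only cultures of the same repair-deficient yeast strain.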

[8] = NCI Yeast Anticancer Drug Screen. Data for the mec2-1 strain (AID 157); conditions: S. cerevisiae mec2-1 strain, stronger effect = higher value
Summary of the method: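 mec2-1 yeast strain, carrying an alteration in DNA damage repair or cell cycle control, was exposed to compounds; growth inhibition was measured relative to vehicle-treated controls.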

[9] = NCI Yeast Anticancer Drug Screen. Data for the rad14 strain (AID 159);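 further: 0% = growth of vehicle-treated control cultures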; conditions: S. cerevisiae rad14 strain growth inhibition, stronger effect = higher value
Summary of the method: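 Readout: yeast growth inhibition, referenced to vehicle-only cultures. Strain bears a defined alteration in DNA damage repair.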

[10] = NCI Yeast Anticancer Drug Screen. Data for the CLN2oe strain (AID 163);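 further: 0% = growth of vehicle-only control cultures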; conditions: S. cerevisiae CLN2oe strain, stronger effect = higher value
Summary of the method: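 Yeast cells carrying a defined cell-cycle control alteration were exposed to test compounds. Growth inhibition was scored against vehicle-treated control cultures.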

[11] = NCI Yeast Anticancer Drug Screen. Data for the cln2 rad14 strain (AID 165);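 further: 0% = growth equal to vehicle treated cultures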; conditions: S. cerevisiae cln2 rad14 strain, stronger effect = higher value
Summary of the method: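 Yeast carrying cln2 and rad14 alterations (cell cycle control and DNA damage repair) were exposed to compounds. Growth inhibition was measured against vehicle-treated controls.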

[12] = NCI Yeast Anticancer Drug Screen. Data for the bub3 strain (AID 167); conditions: S. cerevisiae bub3 mutant strain, stronger effect = higher value
Summary of the method: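 Part of a panel of yeast mutants defective in DNA damage repair or cell cycle regulation. Each strain is grown with compound, and inhibition is calculated relative to solvent-treated cultures.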

[13] = NCI Yeast Anticancer Drug Screen. Data for the wt2 strain (AID 169);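 further: 0% = growth of vehicle-treated yeast cultures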; conditions: S. cerevisiae wt2 strain growth inhibition, stronger effect = higher value
Summary of the method: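 Yeast cells were exposed to test compounds, and growth inhibition was measured relative to vehicle-treated controls.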

[14] = NCI Yeast Anticancer Drug Screen. Data for the mlh1 strain (AID 171);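 further: 0% = growth of vehicle-treated control cultures of the same strain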; conditions: S. cerevisiae mlh1 strain growth inhibition, stronger effect = higher value
Summary of the method: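 Yeast carrying a defined genetic alteration in DNA damage repair or cell cycle control were exposed to test compounds. Growth inhibition was measured relative to vehicle-treated controls.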

[15] = NCI Yeast Anticancer Drug Screen. Data for the sgs1 strain (AID 173);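 further: 0% = growth of vehicle-only control cultures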; conditions: S. cerevisiae sgs1 mutant, stronger effect = higher value
Summary of the method: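 Yeast mutant strains carrying defined defects in DNA damage repair or cell cycle control were exposed to test compounds. Growth inhibition was scored against vehicle-treated controls.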

[16] = NCI Yeast Anticancer Drug Screen. Data for the sgs1 mgt1 strain (AID 161);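 further: 0% = growth of cultures given vehicle only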; conditions: S. cerevisiae sgs1 mgt1 strain, stronger effect = higher value
Summary of the method: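 Growth of a repair-deficient yeast mutant was monitored after compound treatment and expressed as inhibition relative to vehicle-treated cultures.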

[17] = at 5.0 µM (retest, dose inferred, filed as 0.5)
[18] = at 50.0 µM (retest, dose inferred, filed as 5.0)

Measured: growth inhibition

CC(=O)O[C@H]1C(=O)[C@@]2(C)[C@H]([C@H](OC(=O)c3ccccc3)[C@]3(O)C[C@H](OC(=O)[C@H](O)[C@@H](NC(=O)c4ccccc4)c4ccccc4)C(C)=C1C3(C)C)[C@]1(OC(C)=O)CO[C@@H]1C[C@@H]2O
inactive: [1]; at 50.0 µM 15.8% | [2]; at 1.2 µM -5% | [2]; at 3.7 µM -1% | [2]; at 11.0 µM 1% | [2]; at 33.0 µM 2% | [2]; at 100.0 µM 0%

O=C1C=CC(=O)N1c1ccc(N2C(=O)C=CC2=O)cc1
active: [3]; at 3.7 µM 93% | [3]; at 11.0 µM 100% | [3]; at 33.0 µM 100% | [3]; at 100.0 µM 99% | [4]; at 3.7 µM 95% | [4]; at 11.0 µM 100% | [4]; at 33.0 µM 100% | [4]; at 100.0 µM 98% | [5]; at 11.0 µM 85% | [5]; at 33.0 µM 99% | [5]; at 100.0 µM 99% | [6]; at 3.7 µM 102% | [6]; at 11.0 µM 100% | [6]; at 33.0 µM 100% | [6]; at 100.0 µM 98% | [7]; at 3.7 µM 97% | [7]; at 11.0 µM 100% | [7]; at 33.0 µM 100% | [7]; [18] 73% | [7]; at 50.0 µM 92.2% | [7]; at 100.0 µM 99% | [8]; at 3.7 µM 101% | [8]; at 11.0 µM 100% | [8]; at 33.0 µM 100% | [8]; [18] 82% | [8]; at 50.0 µM 94.4% | [8]; at 100.0 µM 99% | [9]; at 3.7 µM 101% | [9]; at 11.0 µM 100% | [9]; at 33.0 µM 100% | [9]; at 100.0 µM 99% | [10]; at 11.0 µM 99% | [10]; at 33.0 µM 99% | [10]; at 100.0 µM 99% | [11]; [18] 100% | [11]; at 50.0 µM 92.3% | [12]; at 3.7 µM 96% | [12]; at 11.0 µM 100% | [12]; at 33.0 µM 100% | [12]; [18] 99% | [12]; at 50.0 µM 92.8% | [12]; at 100.0 µM 99% | [13]; at 3.7 µM 91% | [13]; at 11.0 µM 99% | [13]; at 33.0 µM 100% | [13]; at 100.0 µM 98% | [14]; at 3.7 µM 99% | [14]; at 11.0 µM 100% | [14]; at 33.0 µM 100% | [14]; at 100.0 µM 99% | [15]; at 3.7 µM 99% | [15]; at 11.0 µM 99% | [15]; at 33.0 µM 100% | [15]; at 100.0 µM 99% | [1]; [18] 75% | [1]; at 50.0 µM 92.5%
inactive: [3]; at 1.2 µM 43% | [4]; at 1.2 µM 33% | [5]; at 1.2 µM 3% | [5]; at 3.7 µM 49% | [6]; at 1.2 µM 60% | [7]; at 1.2 µM 32% | [7]; [17] 44% | [8]; at 1.2 µM 46% | [8]; [17] 39% | [9]; at 1.2 µM 17% | [10]; at 1.2 µM 35% | [10]; at 3.7 µM 59% | [11]; [17] 47% | [12]; at 1.2 µM 48% | [12]; [17] 19% | [13]; at 1.2 µM 9% | [14]; at 1.2 µM 49% | [15]; at 1.2 µM 41% | [1]; [17] 37%

CCCCCC#CCOC(=O)C(=[N+]=[N-])P(=O)(c1ccccc1)c1ccccc1
active: [3]; at 100.0 µM 96% | [4]; at 100.0 µM 96% | [7]; [18] 94% | [7]; at 50.0 µM 87.8% | [7]; at 100.0 µM 95% | [8]; [18] 97% | [8]; at 50.0 µM 90.5% | [8]; at 100.0 µM 95% | [9]; at 100.0 µM 94% | [16]; at 50.0 µM 90.8% | [10]; at 100.0 µM 96% | [11]; [18] 96% | [11]; at 50.0 µM 86.7% | [12]; [18] 95% | [12]; at 50.0 µM 89.3% | [12]; at 100.0 µM 95% | [13]; at 100.0 µM 97% | [14]; at 100.0 µM 97% | [15]; at 100.0 µM 98% | [1]; [18] 96% | [1]; at 50.0 µM 87% | [2]; at 100.0 µM 96%
inactive: [3]; at 1.2 µM 7% | [3]; at 3.7 µM 16% | [3]; at 11.0 µM 7% | [3]; at 33.0 µM 10% | [4]; at 1.2 µM 3% | [4]; at 3.7 µM -2% | [4]; at 11.0 µM 3% | [4]; at 33.0 µM -2% | [5]; at 1.2 µM 21% | [5]; at 3.7 µM 13% | [5]; at 11.0 µM 26% | [5]; at 33.0 µM 14% | [5]; at 100.0 µM 6% | [7]; at 1.2 µM 14% | [7]; at 3.7 µM 21% | [7]; [17] -6% | [7]; at 11.0 µM 13% | [7]; at 33.0 µM 13% | [8]; at 1.2 µM 11% | [8]; at 3.7 µM 7% | [8]; [17] -6% | [8]; at 11.0 µM -3% | [8]; at 33.0 µM -4% | [9]; at 1.2 µM -11% | [9]; at 3.7 µM -6% | [9]; at 11.0 µM -9% | [9]; at 33.0 µM -6% | [16]; [17] 8% | [16]; [18] 46% | [10]; at 1.2 µM 7% | [10]; at 3.7 µM 5% | [10]; at 11.0 µM 9% | [10]; at 33.0 µM -1% | [11]; [17] 37% | [12]; at 1.2 µM 1% | [12]; at 3.7 µM 0% | [12]; [17] 8% | [12]; at 11.0 µM -23% | [12]; at 33.0 µM -23% | [13]; at 1.2 µM 4% | [13]; at 3.7 µM 10% | [13]; at 11.0 µM 5% | [13]; at 33.0 µM 5% | [14]; at 1.2 µM 28% | [14]; at 3.7 µM 23% | [14]; at 11.0 µM 26% | [14]; at 33.0 µM 20% | [15]; at 1.2 µM 17% | [15]; at 3.7 µM 21% | [15]; at 11.0 µM 15% | [15]; at 33.0 µM 16% | [1]; [17] 22% | [2]; at 1.2 µM 7% | [2]; at 3.7 µM 8% | [2]; at 11.0 µM 7% | [2]; at 33.0 µM 14%
